Experimental data reported in PubChem BioAssay (NCATS).
Records with an inconclusive call do not appear. Entries that show only a call come without a potency. Some compounds were tested as several samples or in several runs, with calls that do not always agree. Active and inactive are the calls of the source. The call rests on the fitted dose curve; in most records, active means well fitted inhibition curve with a large enough effect; inconclusive means small, poorly fitted or top-dose-only effect; inactive means no such curve, though single readings can be large or run the other way.

Target: M-phase phosphoprotein 8 (Homo sapiens) (UniProt Q99549)
Sequence (Q99549 whole entry, looked up): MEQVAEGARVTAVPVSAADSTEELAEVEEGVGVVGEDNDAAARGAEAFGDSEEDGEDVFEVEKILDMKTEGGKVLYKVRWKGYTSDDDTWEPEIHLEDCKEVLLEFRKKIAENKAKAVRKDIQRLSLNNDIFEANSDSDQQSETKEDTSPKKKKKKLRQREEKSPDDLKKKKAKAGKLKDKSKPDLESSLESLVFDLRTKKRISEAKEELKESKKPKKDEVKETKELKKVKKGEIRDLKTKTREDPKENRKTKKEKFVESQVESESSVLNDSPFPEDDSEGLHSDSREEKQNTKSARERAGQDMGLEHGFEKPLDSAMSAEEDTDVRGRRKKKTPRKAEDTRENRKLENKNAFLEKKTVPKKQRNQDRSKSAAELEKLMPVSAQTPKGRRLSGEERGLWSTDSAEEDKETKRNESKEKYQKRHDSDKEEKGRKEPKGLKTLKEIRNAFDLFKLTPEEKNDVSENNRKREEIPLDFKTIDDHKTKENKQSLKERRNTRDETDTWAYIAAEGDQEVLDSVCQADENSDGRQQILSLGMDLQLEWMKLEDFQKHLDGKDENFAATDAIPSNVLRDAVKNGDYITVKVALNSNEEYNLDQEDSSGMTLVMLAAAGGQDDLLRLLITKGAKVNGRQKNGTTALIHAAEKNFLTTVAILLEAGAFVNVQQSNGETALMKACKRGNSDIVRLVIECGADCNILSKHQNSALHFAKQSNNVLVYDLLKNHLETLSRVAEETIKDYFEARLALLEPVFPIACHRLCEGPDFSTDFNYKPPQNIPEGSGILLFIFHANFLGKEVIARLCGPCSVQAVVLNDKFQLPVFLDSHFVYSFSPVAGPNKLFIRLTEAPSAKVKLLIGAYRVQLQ
Experiment: qHTS Validation Assay for Inhibitors for MPP8 Chromodomain Interactions with Methylated Histone Tails (AID 488949); further: nearly all actives have a fitted effect of over 55% in size
Conditions: AlphaScreen MPP8 binding to H3K9me3 peptide; series mostly up to 57.1 µM
Summary of the method: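 AlphaScreen proximity signal from streptavidin donor and Ni-chelate acceptor beads (10 ug/mL each) reported binding of MPP8 to trimethyl-K9 H3(1-18) peptide, both at 50 nM. The complex formed 30 min before a 30 min compound exposure at room temperature, in PBS pH 7.4.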
Potency means the concentration at half of the fitted maximal effect.

Row | Compound | Potency
1 | CC(C)[N+](C)(CCOC(=O)C1c2ccccc2Oc2ccccc21)C(C)C | inactive
2 | CC1=NS(=O)(=O)c2cc(Cl)ccc2N1 | inactive
3 | NC1=NCC2c3ccccc3Cc3ccccc3N12 (stereo not given) | inactive
4 | O=C(O)CN(CCOCCOCCN(CC(=O)O)CC(=O)O)CC(=O)O | inactive
5 | CCO/C([O-])=N/c1c[n+](N2CCOCC2)no1 | inactive
6 | CNCCC(Oc1ccccc1OC)c1ccccc1 (stereo not given) | inactive
7 | C[N+](C)(C)CCOC(=O)CCC(=O)OCC[N+](C)(C)C | inactive
8 | CCN(CC)CCCN(c1ccccc1)C1Cc2ccccc2C1 | inactive
9 | CCCN(CCC)CCc1cccc2c1CC(=O)N2 | inactive
10 | C[C@@H](O)[C@H]1C(=O)N2C(C(=O)O)=C(SCCN=CN)C[C@H]12 | inactive
11 | CCN1CCC[C@H]1CNC(=O)c1c(O)c(Cl)cc(Cl)c1OC | inactive
12 | CC(C)COCC(CN(Cc1ccccc1)c1ccccc1)N1CCCC1 (stereo not given) | inactive
13 | CC(C)(Oc1ccc(CCNC(=O)c2ccc(Cl)cc2)cc1)C(=O)O | inactive
14 | CN1C(=O)CC[C@H]1c1cccnc1 | inactive
15 | Cc1nc2ccccn2c(=O)c1CCN1CCC(C(=O)c2ccc(F)cc2)CC1 | inactive
16 | NC(=O)c1cn(Cc2c(F)cccc2F)nn1 | inactive
17 | CCCCCCCC/C=C\CCCCCCCC(=O)NCc1ccc(O)c(OC)c1 | inactive
18 | CN(C(=O)CCCOc1ccc2[nH]c(=O)ccc2c1)C1CCCCC1 | inactive

Row | Compound | Potency
19 | CSc1ccc(C(=O)c2[nH]c(=O)[nH]c2C)cc1 | inactive
20 | C[C@]12CC[C@@H]3c4ccc(O)cc4C[C@@H](CCCCCCCCCS(=O)CCCC(F)(F)C(F)(F)F)[C@H]3[C@@H]1CC[C@@H]2O (stereo not given in full) | inactive
21 | CC(=O)[C@@]1(O)CC[C@H]2[C@@H]3CCC4=CC(=O)CC[C@]4(C)[C@H]3CC[C@@]21C | inactive
22 | CCCCCN(CCCCC)C(=O)C(CCC(=O)O)NC(=O)c1ccc(Cl)c(Cl)c1 (stereo not given) | inactive
23 | O=C(CCNNC(=O)c1ccncc1)NCc1ccccc1 | inactive
24 | COCCc1ccc(OCC(O)CNC(C)C)cc1 (stereo not given) | inactive
25 | c1ccc2c(c1)CCCC2C1=NCCN1 (stereo not given) | inactive
26 | Cc1cccc(C)c1NC(=O)C(C)N (stereo not given) | inactive
27 | OC(CCN1CCCCC1)(c1ccccc1)C1CCCCC1 (stereo not given) | inactive
28 | CCn1ccnc1CC1COc2ccccc2O1 (stereo not given) | inactive
29 | CCCN(CCC)C(=O)C(CCC(=O)O)NC(=O)c1ccccc1 (stereo not given) | inactive
30 | Cc1ccc(S(=O)(=O)NC(=O)NN2CCCCCC2)cc1 | inactive
31 | CCCOc1ccccc1-c1nc2n[nH]nc2c(=O)[nH]1 | inactive
32 | NC(=O)c1ncn([C@@H]2O[C@H](CO)[C@@H](O)[C@H]2O)c1O | inactive
33 | CCc1cccc(N(C)C(N)=Nc2cccc3ccccc23)c1 | inactive
34 | C[n+]1cc2c3c(ccc2c2ccc4cc5c(cc4c21)OCO5)OCO3 | 31.6 µM (active) and inactive
35 | Cc1nc2sccn2c(=O)c1CCN1CCC(=C(c2ccc(F)cc2)c2ccc(F)cc2)CC1 | 28.2 µM (active) and inactive

Target: Chromobox protein homolog 1 (Homo sapiens) (UniProt P83916)
Sequence (P83916 whole entry, looked up): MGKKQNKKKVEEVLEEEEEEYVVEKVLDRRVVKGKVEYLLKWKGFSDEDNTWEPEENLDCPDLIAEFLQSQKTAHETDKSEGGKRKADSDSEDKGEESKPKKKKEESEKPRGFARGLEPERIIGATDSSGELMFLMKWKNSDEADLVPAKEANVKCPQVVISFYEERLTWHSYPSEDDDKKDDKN
Experiment: qHTS Validation Assay for Inhibitors of HP1-beta Chromodomain Interactions with Methylated Histone Tails (AID 488953); further: nearly all actives have a fitted effect of over 50% in size
Conditions: HP1-beta chromodomain / methylated histone peptide binding assay; series mostly up to 114 µM
Summary of the method: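 Measured as loss of AlphaScreen luminescence from streptavidin donor and nickel acceptor beads (10 ug/mL final) bridging HP1-beta and biotin-H3(1-18)K9me3, each 50 nM. Compounds met the preassembled complex for 30 min at RT.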

Row | Compound | Potency
36 | CC(C)[N+](C)(CCOC(=O)C1c2ccccc2Oc2ccccc21)C(C)C | inactive
37 | CC1=NS(=O)(=O)c2cc(Cl)ccc2N1 | inactive
38 | NC1=NCC2c3ccccc3Cc3ccccc3N12 (stereo not given) | inactive
39 | O=C(O)CN(CCOCCOCCN(CC(=O)O)CC(=O)O)CC(=O)O | inactive
40 | CCO/C([O-])=N/c1c[n+](N2CCOCC2)no1 | inactive
41 | CNCCC(Oc1ccccc1OC)c1ccccc1 (stereo not given) | inactive
42 | C[N+](C)(C)CCOC(=O)CCC(=O)OCC[N+](C)(C)C | inactive
43 | CCN(CC)CCCN(c1ccccc1)C1Cc2ccccc2C1 | inactive
44 | CCCN(CCC)CCc1cccc2c1CC(=O)N2 | inactive
45 | C[C@@H](O)[C@H]1C(=O)N2C(C(=O)O)=C(SCCN=CN)C[C@H]12 | inactive
46 | CCN1CCC[C@H]1CNC(=O)c1c(O)c(Cl)cc(Cl)c1OC | inactive
47 | CC(C)COCC(CN(Cc1ccccc1)c1ccccc1)N1CCCC1 (stereo not given) | inactive
48 | CC(C)(Oc1ccc(CCNC(=O)c2ccc(Cl)cc2)cc1)C(=O)O | inactive
49 | CN1C(=O)CC[C@H]1c1cccnc1 | inactive
50 | Cc1nc2ccccn2c(=O)c1CCN1CCC(C(=O)c2ccc(F)cc2)CC1 | inactive
51 | NC(=O)c1cn(Cc2c(F)cccc2F)nn1 | 6 nM (active)
52 | CCCCCCCC/C=C\CCCCCCCC(=O)NCc1ccc(O)c(OC)c1 | inactive
53 | CN(C(=O)CCCOc1ccc2[nH]c(=O)ccc2c1)C1CCCCC1 | inactive

Row | Compound | Potency
54 | CSc1ccc(C(=O)c2[nH]c(=O)[nH]c2C)cc1 | inactive
55 | C[C@]12CC[C@@H]3c4ccc(O)cc4C[C@@H](CCCCCCCCCS(=O)CCCC(F)(F)C(F)(F)F)[C@H]3[C@@H]1CC[C@@H]2O (stereo not given in full) | inactive
56 | CC(=O)[C@@]1(O)CC[C@H]2[C@@H]3CCC4=CC(=O)CC[C@]4(C)[C@H]3CC[C@@]21C | inactive
57 | CCCCCN(CCCCC)C(=O)C(CCC(=O)O)NC(=O)c1ccc(Cl)c(Cl)c1 (stereo not given) | inactive
58 | O=C(CCNNC(=O)c1ccncc1)NCc1ccccc1 | inactive
59 | COCCc1ccc(OCC(O)CNC(C)C)cc1 (stereo not given) | inactive
60 | c1ccc2c(c1)CCCC2C1=NCCN1 (stereo not given) | inactive
61 | Cc1cccc(C)c1NC(=O)C(C)N (stereo not given) | inactive
62 | OC(CCN1CCCCC1)(c1ccccc1)C1CCCCC1 (stereo not given) | inactive
63 | CCn1ccnc1CC1COc2ccccc2O1 (stereo not given) | inactive
64 | CCCN(CCC)C(=O)C(CCC(=O)O)NC(=O)c1ccccc1 (stereo not given) | inactive
65 | Cc1ccc(S(=O)(=O)NC(=O)NN2CCCCCC2)cc1 | inactive
66 | CCCOc1ccccc1-c1nc2n[nH]nc2c(=O)[nH]1 | inactive
67 | NC(=O)c1ncn([C@@H]2O[C@H](CO)[C@@H](O)[C@H]2O)c1O | inactive
68 | CCc1cccc(N(C)C(N)=Nc2cccc3ccccc23)c1 | 7.5 nM (active)
69 | C[n+]1cc2c3c(ccc2c2ccc4cc5c(cc4c21)OCO5)OCO3 | inactive
70 | Cc1nc2sccn2c(=O)c1CCN1CCC(=C(c2ccc(F)cc2)c2ccc(F)cc2)CC1 | 44700 nM (active)
